# Values joined by “and” are separate entries in the source; they are usually repeats but may differ in a detail not shown here. Equal values may be shown once. About 83,000 compounds went through this panel and 20% of them were active in at least one assay; those are over-represented in the sample as a whole.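 Negative percent growth values reflect cell death: -40 means 40% of the cells present at the start died, and -100 means all died.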 Active and inactive are the calls of the source. Rule for the calls: active = growth percent below 10; inactive = the rest.
# Assays:
# Experiment in all cases: NCI-60 one-dose screen, 48 h (100 = growth as untreated, 0 = no growth, -100 = all killed)
# Settings in all cases: 10 µM unless noted
# DU-145 prostate = test system: DU-145 prostate
# K-562 leukemia = test system: K-562 leukemia
# MALME-3M melanoma = test system: MALME-3M melanoma
# MDA-MB-231 breast = test system: MDA-MB-231 breast
# RXF 393 renal = test system: RXF 393 renal
# SF-268 CNS = test system: SF-268 CNS
# SF-295 CNS = test system: SF-295 CNS
# SF-539 CNS = test system: SF-539 CNS
# UACC-257 melanoma = test system: UACC-257 melanoma
# M14 melanoma = test system: M14 melanoma
Structure (SMILES),growth (DU-145 prostate),growth (K-562 leukemia),growth (MALME-3M melanoma),growth (MDA-MB-231 breast),growth (RXF 393 renal),growth (SF-268 CNS),growth (SF-295 CNS),growth (SF-539 CNS),growth (UACC-257 melanoma),growth (M14 melanoma)
N#CC(C#N)=C/C=C/c1cccc([N+](=O)[O-])c1,-26.8% (active) and -24.1% (active),7.22% (active) and 3.61% (active),7.87% (active),9.84% (active) and 8.38% (active),-68.9% (active) and -73.5% (active),6.01% (active) and -8.99% (active),37.1% (inactive) and -41.1% (active),8.63% (active) and 4.54% (active),-32% (active) and -64.4% (active),-37.1% (active) and -74.9% (active)
CN(C)CCC(=O)c1ccc(Cl)cc1,112% (inactive) and 133% (inactive),110% (inactive) and 91.3% (inactive),106% (inactive) and 122% (inactive),105% (inactive) and 107% (inactive),110% (inactive) and 121% (inactive),105% (inactive) and 107% (inactive),117% (inactive) and 126% (inactive),106% (inactive),103% (inactive) and 104% (inactive),98.6% (inactive) and 109% (inactive)
C1CCCCNCCC1,118% (inactive),104% (inactive),106% (inactive),101% (inactive),103% (inactive),109% (inactive),104% (inactive),113% (inactive),100% (inactive),105% (inactive)
CN1CCN(C2CCN(C(=O)Nc3cc(Oc4ccc(NC(=O)C5(C(=O)Nc6ccc(F)cc6)CC5)c(F)c4)ccn3)CC2)CC1,8.48% (active) and 69.1% (inactive),0.176% (active) and 37.1% (inactive),-86.6% (active) and 60.2% (inactive),-65.7% (active) and 68.3% (inactive),-91.7% (active) and 86.4% (inactive),-22.5% (active) and 90.8% (inactive),-87.8% (active) and 50.8% (inactive),-96.4% (active) and 58.7% (inactive),-91.6% (active) and 95.8% (inactive),-77.3% (active) and 57% (inactive)
NC(=O)NO,110% (inactive) and 56.7% (inactive),113% (inactive) and 77% (inactive),102% (inactive) and 57.8% (inactive),98.8% (inactive) and 84.4% (inactive),116% (inactive) and 25.5% (inactive),102% (inactive) and 70.4% (inactive),99.4% (inactive) and 50.3% (inactive),104% (inactive) and 47.4% (inactive),102% (inactive) and 44% (inactive),104% (inactive)
C#CCN(C)Cc1ccccc1,111% (inactive),95.9% (inactive) and 94.2% (inactive),100% (inactive) and 305% (inactive),106% (inactive) and 89.6% (inactive),114% (inactive) and 96.6% (inactive),107% (inactive) and 99.5% (inactive),108% (inactive) and 98.1% (inactive),97.8% (inactive),105% (inactive),97.3% (inactive) and 96.8% (inactive)
Cc1ccc(-c2noc(CC(=O)c3ccc([N+](=O)[O-])cc3)n2)cc1,101% (inactive),89.1% (inactive),110% (inactive),104% (inactive),102% (inactive),95.6% (inactive),99% (inactive),98.2% (inactive),107% (inactive),96.5% (inactive)
COc1cc2nc(N3CCN(C(=O)C4COc5ccccc5O4)CC3)nc(N)c2cc1OC (stereo not given),102% (inactive) and 106% (inactive),93.3% (inactive) and 96.7% (inactive),113% (inactive) and 83.2% (inactive) and 95.6% (inactive),76.3% (inactive) and 86.2% (inactive) and 100% (inactive),86.4% (inactive) and 83.4% (inactive) and 109% (inactive),100% (inactive) and 89.5% (inactive) and 98.6% (inactive),108% (inactive) and 71.1% (inactive) and 101% (inactive),115% (inactive) and 89.9% (inactive) and 102% (inactive),101% (inactive) and 106% (inactive),104% (inactive) and 96.4% (inactive) and 96.3% (inactive)
N#CCCOc1ccccc1,117% (inactive),89.6% (inactive),95.1% (inactive),108% (inactive),114% (inactive),102% (inactive),101% (inactive),96.2% (inactive),92.6% (inactive),97.9% (inactive)
CC1CCCC(=O)O1 (stereo not given),106% (inactive) and 107% (inactive),104% (inactive) and 108% (inactive),104% (inactive),103% (inactive) and 111% (inactive),101% (inactive) and 112% (inactive),102% (inactive) and 111% (inactive),99.5% (inactive) and 102% (inactive),100% (inactive) and 94.7% (inactive),104% (inactive) and 98.9% (inactive),101% (inactive) and 105% (inactive)
CN1CCN(Cc2occc(=O)c2O)CCN(C)CCN(Cc2occc(=O)c2O)CC1,124% (inactive) and 61.6% (inactive),101% (inactive) and 16.6% (inactive),106% (inactive) and 72% (inactive),106% (inactive) and 62.3% (inactive),96.6% (inactive) and 72.9% (inactive),113% (inactive) and 63.7% (inactive),102% (inactive) and 76.2% (inactive),93.7% (inactive) and 48% (inactive),61.6% (inactive),105% (inactive) and 52.9% (inactive)
OC(COc1cccc2ccccc12)CN1CCN(c2ccc(Cl)cc2)CC1 (stereo not given),93.1% (inactive) and 122% (inactive),66.3% (inactive) and 85% (inactive),109% (inactive) and 106% (inactive),83.6% (inactive) and 112% (inactive),-3.89% (active) and 94.8% (inactive),91.1% (inactive) and 103% (inactive),70.2% (inactive) and 83.2% (inactive),91.3% (inactive) and 102% (inactive),114% (inactive) and 95.9% (inactive),90.9% (inactive) and 100% (inactive)
Cc1cc(-c2ccc(NS(=O)(=O)c3ccccc3)c(C)c2)ccc1NS(=O)(=O)c1ccccc1,93.8% (inactive) and 94.7% (inactive),62.7% (inactive) and 65.9% (inactive),79.6% (inactive) and 120% (inactive),70.1% (inactive) and 74.5% (inactive),70.1% (inactive) and 119% (inactive),91.5% (inactive) and 106% (inactive),58.1% (inactive) and 99.4% (inactive),108% (inactive) and 95.9% (inactive),93.6% (inactive) and 110% (inactive),87.4% (inactive) and 99% (inactive)
Cc1cc(C)c(N)c(Br)c1,122% (inactive) and 109% (inactive),107% (inactive) and 96.5% (inactive),105% (inactive) and 95.4% (inactive),112% (inactive) and 98.8% (inactive),116% (inactive) and 103% (inactive),105% (inactive) and 103% (inactive),127% (inactive) and 110% (inactive),108% (inactive) and 92.9% (inactive),106% (inactive) and 105% (inactive),103% (inactive)
O=C(O)C1(C(=O)O)CCC1.[NH2-].[NH2-].[Pt+2],127% (inactive) and 104% (inactive),65.9% (inactive),86.4% (inactive) and 94.2% (inactive),94.4% (inactive) and 8.97% (active),93.9% (inactive),118% (inactive) and 96.4% (inactive),103% (inactive) and 96.9% (inactive),100% (inactive) and 89% (inactive),102% (inactive) and 95.7% (inactive),99.2% (inactive) and 104% (inactive)
O=c1c2ccccc2nc2n1Cc1nc3ccccc3c(=O)n1C2,96.4% (inactive) and 102% (inactive),107% (inactive) and 62.5% (inactive),80.1% (inactive) and 108% (inactive),99.2% (inactive) and 105% (inactive),107% (inactive) and 108% (inactive),87.5% (inactive) and 103% (inactive),105% (inactive) and 112% (inactive),99% (inactive) and 102% (inactive),98.3% (inactive) and 112% (inactive),89.3% (inactive) and 94.1% (inactive)
